Format in all cases: functional
Assay [1] has as its target Solute carrier family 2, facilitated glucose transporter member 1 (Homo sapiens) (UniProt P11166). Kind of assay: ST_JUDE_LEISH: Cytotoxicity at 2uM final concentration against transgenic Leishmania Mexicana promastigotes LmGLUT1 that are glucose transport deficient and complemented with the human glucose transporter GLUT1. Activity is measured by DNA content using SYBR green in vitro.

Assay [2] deals with Hexose transporter 1 (Plasmodium falciparum) (UniProt O97467). Kind of assay: ST_JUDE_LEISH: Cytotoxicity at 2uM final concentration against transgenic Leishmania Mexicana promastigotes LmPfHT that are glucose transport deficient and complemented with the Plasmodium falciparum hexose transporter. Activity is measured by DNA content using SYBR green in vitro.
The target of assay [3] is Glucose transporter (Leishmania mexicana) (UniProt O61059). Kind of assay: ST_JUDE_LEISH: Cytotoxicity at 2uM final concentration against transgenic Leishmania Mexicana promastigotes LmGT2 that are glucose transport deficient and complemented with the L. Mexicana glucose transporter 2. Activity is measured by DNA content using SYBR green in vitro.

Sequence of Solute carrier family 2, facilitated glucose transporter member 1 (Homo sapiens) (P11166 whole entry): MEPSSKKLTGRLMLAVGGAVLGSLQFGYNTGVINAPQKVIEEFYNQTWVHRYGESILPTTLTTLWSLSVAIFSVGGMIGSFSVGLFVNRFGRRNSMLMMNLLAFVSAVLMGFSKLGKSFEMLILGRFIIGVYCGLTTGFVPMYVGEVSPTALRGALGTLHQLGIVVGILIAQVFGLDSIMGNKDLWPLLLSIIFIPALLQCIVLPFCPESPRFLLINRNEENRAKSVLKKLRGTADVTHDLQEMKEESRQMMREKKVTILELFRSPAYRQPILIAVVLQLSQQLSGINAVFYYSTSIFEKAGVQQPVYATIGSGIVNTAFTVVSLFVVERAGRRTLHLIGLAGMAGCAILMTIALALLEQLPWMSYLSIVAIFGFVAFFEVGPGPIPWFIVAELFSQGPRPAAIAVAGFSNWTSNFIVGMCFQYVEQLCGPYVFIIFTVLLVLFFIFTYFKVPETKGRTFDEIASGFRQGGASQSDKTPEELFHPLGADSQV

The term inhibition denotes the relative decrease from the control value, in per cent. As to `CCCc1cc(=O)[nH]c(-n2nc(C)cc2NC(=O)CC(c2ccccc2)c2ccccc2)n1`, the values for the inhibition in assay [1], in assay [2] and in assay [3] were -2.15%, 1% and 2.15%, respectively.
For `O=C(NC1CCCCC1)N(Cc1cccc(-c2ccc(CNC3CCCC3)cc2)c1)C1CCN(Cc2ccccc2)CC1` the same measures were 16%, 14.6% and 9.9%.
On the same counts, the results for `CN1CCC(NCc2cccc(-c3nn(C)c4nc(NC5CCCC5)ncc34)c2)CC1` are 2.78%, 1.84% and 3.81%.
Consider `CCC[C@@H]([C@@H](CC1CCCCC1)C(=O)N[C@H](C(=O)Nc1nccs1)[C@H](C)O)N(O)C=O`, for which the values for the inhibition in assay [1], in assay [2] and in assay [3] were 1.07%, 1.35% and 2.03%, respectively.
`O=C(/C=C/c1ccc(Cl)c(Cl)c1)NCCCCCN1CCC(NC(=O)Nc2ccc(OC(F)F)cc2)CC1`: the inhibition is -1.59% in assay [1], -0.5% in assay [2] and 5.2% in assay [3].
`CCn1c(C2CCN(CCC3CCN(C(=O)/C=C/c4ccc(Cl)c(Cl)c4)CC3)CC2)nc2ccccc21`: the inhibition was found to be 3.31% in assay [1], 1.31% in assay [2] and 0.66% in assay [3].
With `COc1ccc(C)c(Nc2ccnc(Nc3ccc(-c4cnc[nH]4)cc3)n2)c1`, the figures for the inhibition in assay [1], in assay [2] and in assay [3] were 2.85%, 2.37% and 3.29%, respectively.
On the same counts, the results for `COc1cccc(Nc2c(C(N)=O)cnc3ccc(-c4ccccc4)cc23)c1` are 0.37%, 0.94% and 1.58%.
For `Cn1cncc1C(=O)Nc1cccc(-c2csc(-c3nc4ccccc4[nH]3)c2)c1` the same measures were 2.44%, 3.44% and 2.3%.
For `COc1cc(-c2nc(-c3ccc(C(=O)c4ccc(F)cc4)cc3)c(-c3ccccc3)[nH]2)cc(OC)c1O` the same measures were 3.28%, -0.56% and 0.05%.
Take `CCOc1c(CNCCCNc2cc(O)c3ccccc3n2)cc(Br)cc1OC`: the inhibition in assay [1] turned out to be 7.77%; in assay [2], 4.37%; in assay [3], 6.38%.
As for `CC(C)C1C(=O)N(S(C)(=O)=O)C2CCN(C(=O)c3ccc(CN4CCCCC4)c([N+](=O)[O-])c3)C12` (stereo not drawn), the inhibition in assay [1] was 3.87%; in assay [2], 4.49%; in assay [3], -1.4%.
On the same counts, the results for `CC(C)n1nc(C(=O)N2CCN(c3ccccc3)CC2)c2ccccc2c1=O` are 1.27%, -0.42% and -0.69%.
On the same counts, the results for `Clc1ccc(OCc2ccccc2)c(Cc2ccc(-c3nc4cnccc4[nH]3)o2)c1` are 0.59%, 2.01% and 0.25%.
On the same counts, the results for `CN(C)C(CNc1ncnc2cc(Cl)ccc12)Cc1ccccc1` (stereo not drawn) are 4.67%, 3.87% and 3.65%.
Take `Cc1cccc2nc(-c3ccc(-c4cccc(CN5CCN(CCO)CC5)c4)cc3)[nH]c12`: the inhibition in assay [1] was found to be 7.34%; in assay [2] it was 4.65%; in assay [3] it was 4.22%.
For `COc1ccc(CCNCC(O)c2cccc(Br)c2)c(Cl)c1OC` (stereo not drawn) the same measures were -3.38%, -1.73% and -3.62%.
For `CC(C)(C)c1ccc(CNC(=O)COc2ccc(-c3nnc(-c4cccc([N+](=O)[O-])c4)o3)cc2[N+](=O)[O-])cc1` the same measures were -0.15%, -0.74% and -0.93%.
In the case of `CN1CCN(CCCNc2ncc3c(-c4ccc(NC(=O)Nc5cc(C(F)(F)F)ccc5F)c(F)c4)nn(C)c3n2)CC1`, the figures for the inhibition in assay [1], in assay [2] and in assay [3] were -0.98%, -3.33% and 7.86%, respectively.
On to `CN1CCN(c2ccnc3ccc(NC(=O)N(C)c4ccc(Cl)c(Cl)c4)cc23)CC1`, for which the inhibition in assay [1] is -0.11%; in assay [2], 0.31%; in assay [3] it was 1.72%.
As for `OC(CNCCc1ccccc1)Cn1c2ccc(Cl)cc2c2cc(Cl)ccc21` (stereo not drawn), the inhibition in assay [1] is -1.53%; in assay [2], -1.78%; in assay [3], -2.27%.
For `CSc1cccc(NC(=O)c2cc3ccccc3oc2=O)c1` the same measures were 0.58%, 0.06% and -3.2%.
With `COc1ccccc1NC(=O)NC1CCN(CCCCCNC(=O)/C=C/c2ccc(Cl)c(Cl)c2)CC1`, the figures for the inhibition in assay [1], in assay [2] and in assay [3] were 1.87%, 2.75% and 2.7%, respectively.
On the same counts, the results for `COc1cc(-c2cc(-c3ccc(OCCN(C)C)cc3)[nH]c2-c2ccncc2)ccc1Cl` are 0.75%, 0.72% and 2.28%.
With `Cn1nc(C(F)(F)F)c(-c2ccc(F)cc2)c1NC(=O)Nc1ccc(F)cc1`, the inhibition in assay [1] was 3.38%; in assay [2], 4.67%; in assay [3], 4.05%.
Turning to `CCC(CCON1C(N)=NC(N)=NC1(C)C)c1ccc(Cl)cc1` (stereo not drawn), the values for the inhibition in assay [1], in assay [2] and in assay [3] were 4.18%, 1.03% and 2.41%, respectively.
For `O=C(/C=C/c1ccc(Cl)c(Cl)c1)NCCCCCN1CCC(c2c[nH]c3cc(O)ccc23)CC1`, the inhibition in assay [1] was found to be 9.77%; in assay [2], 8.43%; in assay [3] it was 7.41%.
As for `COc1cc(NC(=O)Nc2cc(C)nc3ccccc23)cc(OC)c1`, the inhibition came out at 0.54% in assay [1], 0.94% in assay [2] and 2.05% in assay [3].
For `CCCN(Cc1ccc(C)cc1)Cc1cc(=O)c2cc(Cl)ccc2[nH]1` the same measures were 9.14%, 10.5% and 9.04%.
For `Cc1cc(NCCC(=O)NCCOc2ccccc2)nc(NCCc2ccc(F)cc2)n1` the same measures were 2.06%, 0.98% and -2.75%.
For `Cc1ccc(CON2C(N)=NC(N)=NC23CCCCC3)c2ccccc12` the same measures were 3.13%, 2.42% and 4.18%.
For the compound `CC(C)c1ccc(S(=O)(=O)N(c2ccc3c(c2)OCO3)C2CCN(Cc3ccccc3)C2)cc1` (stereo not drawn), the inhibition was -0.01% in assay [1], -0.17% in assay [2] and 0.98% in assay [3].
On the same counts, the results for `Cc1noc(-c2ccc(NC[C@@H](C)NC[C@H](O)c3cccc(Cl)c3)cc2)n1` are 3.79%, 3.1% and 4.26%.
On the same counts, the results for `OC(CNCc1ccccc1OCc1ccccc1)c1cc(C(F)(F)F)cc(C(F)(F)F)c1` (stereo not drawn) are 8.75%, 10.9% and 4.23%.
For `CN1CCN(c2ccnc3ccc(NC(=O)Nc4ccc5c(c4)CCCC5=O)cc23)CC1` the same measures were 0.37%, 1.11% and 1.66%.
For the compound `Fc1ccc(Nc2ccnc3cc(-c4cccc(CNCCN5CCOCC5)c4)ccc23)c(Cl)c1`, the figures for the inhibition in assay [1], in assay [2] and in assay [3] were 2.04%, 2.83% and 2.84%, respectively.

The values above are taken from ChEMBL document CHEMBL3433997, “St. Jude Leishmania screening dataset” (2016).
